The text below walks through data of PubChem BioAssay AID651820 (National Center for Advancing Translational Sciences (NCATS), 2012).

Molecules are shown by their SMILES. Among all 340,000 compounds or so, about 12,000 (3.5%) were called active. A call without a number means that no potency is given here. Roughly 18% stayed inconclusive and do not appear here. The call rests on the fitted dose curve; in most records, active means well fitted inhibition curve with a large enough effect; inconclusive means small, poorly fitted or top-dose-only effect, or another doubt; inactive means no such curve, though single readings can be large or run the other way. For the sample, actives were picked, then their nearest neighbours and some compounds at random.
Potency means the concentration at half of the fitted maximal effect.

A short description of the assay: qHTS Assay for Inhibitors of Hepatitis C Virus (HCV). Particulars: Huh7.5.1 HCVcc-Cre infection, luciferase reporter, 44 h; series mostly up to 41.8 µM. Put shortly: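 Infectious HCV cell culture screen: compound-treated cells (1,000/well, pre-plated 4 h) are infected with HCVcc-Cre at roughly 0.5 moi and grown 44 h. Infection is quantified by luciferase signal after 15 min substrate incubation at room temperature.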
(In general: Quantitative high-throughput screening tests each substance at several concentrations.)
Take `CN(C)c1ccc(-n2cccc2/C=C2/SC(=Nc3ccc(F)cc3)NC2=O)cc1`: the Potency result is “inactive”.
As to `Cc1ccc(C(c2nnnn2C(C)(C)C)N2CCc3ccccc3C2)cc1` (stereo not given), the Potency entry is “inactive”.
As for `Cn1c(N)cc(=O)n(C)c1=S`, the Potency result was “inactive”.
`CS(=O)(=O)N1CCN(c2ccc(C(=O)NC3C4CC5CC(C4)CC3C5)cc2[N+](=O)[O-])CC1` (stereo not given): the Potency is 11.2 µM (active).
For the compound `O=C(COC(=O)COc1cc(Cl)c(Cl)cc1Cl)NC1CC1`, the Potency entry was “inactive”.
To `CC(C(=O)NC1CCCC1)N1CCN(S(=O)(=O)c2ccccc2Cl)CC1` (stereo not given) belongs “inactive”; to `CC(C)COc1ccc(C(=O)OCC(=O)NCCC2=CCCCC2)cc1`, “inactive”; to `O=C1CC(C(=O)O)NC(=S)N1` (stereo not given), “inactive”.
For `CCC(C)N1C(=S)SC(C)(C)C1N(O)C(=O)NC1CCCCC1` (stereo not given), the Potency result is “inactive”.
As for `CC(=O)c1c(C)oc2ccc(NS(=O)(=O)c3ccccc3)cc12`, the entry is “inactive”.
To `O=C(Nc1ccncc1)c1cc2ccccc2o1` belongs “inactive”; to `CCOC(=O)c1c(-c2ccccc2)oc2ccc(OC(=O)N(C)C)cc12`, 10 µM (active).
For the compound `COc1ccc(-c2csc(Nc3ccc(O)cc3)n2)cc1`, the Potency is 12.6 µM (active).
As to `COc1ccc(S(=O)(=O)N2CCOCC2)cc1NC(=O)CC1CC2CCC1C2` (stereo not given), the Potency result is “inactive”.
To `Cc1ccc(NC(=O)CN2CCc3ccccc3C2)cc1` belongs “inactive”; to `CCOC(=O)c1cc2c(=O)n3ccccc3nc2n(CC(C)C)c1=NC(=O)c1c(-c2c(F)cccc2Cl)noc1C`, 10 µM (active).
`CNC[C@@H]1Oc2c(NS(C)(=O)=O)cccc2C(=O)N([C@@H](C)CO)C[C@H]1C`: the Potency result was “inactive”.
With `CCCCn1c(SCC(=O)N2CCC(C(=O)OCC)CC2)nc2cc(S(N)(=O)=O)ccc21`, the Potency entry was “inactive”.
As for `COC(=O)c1cc(-c2cccs2)nc2ccccc12`, the figure is 12.6 µM (active); as for `NS(=O)(=O)c1ccc(CCNC(=O)CN2C(=O)c3ccccc3S2(=O)=O)cc1`, “inactive”.
Take `CCOC(=O)C1=C(C)N(C[C@@H]2CC[C@@H](Cc3ccc(-c4ccccc4)cc3)O2)C(=O)NC1c1ccc([N+](=O)[O-])cc1` (stereo not given in full): the Potency was 11.2 µM (active).
With `C[C@@H]1NS(=O)(=O)c2cc(Cl)ccc2O[C@@H]1c1ccccc1`, the Potency entry was “inactive”.
Regarding `CCOC(=O)CSc1nc2c(c(=O)n(C)c(=O)n2C)n1Cc1ccccc1F`, the Potency entry was “inactive”.
Take `O=S1(=O)CCOC[C@H](Cc2ccccc2)N1Cc1ccccc1Br`: the Potency result was “inactive”.
As for `CCOc1ccc(Br)cc1CSC(=N)N`, the figure is 11.2 µM (active); as for `NCCN1CCN2C(=O)CN(C(=O)c3ccccc3)CC12` (stereo not given), “inactive”.
Turning to `O=C(CCNC(=O)c1ccc(Br)cc1)Nc1cccc(S(=O)(=O)N2CCCCC2)c1`, the Potency result is “inactive”.
Turning to `Cc1ccc(NC(=O)CN(C)C(=O)c2cccc(S(=O)(=O)N3CCCC3)c2)cc1`, the Potency entry is “inactive”.
For the compound `COc1ccc(S(=O)(=O)N(C)C[C@H]2Oc3ccc(NS(=O)(=O)c4cccs4)cc3CC(=O)N([C@H](C)CO)C[C@H]2C)cc1`, the Potency entry was “inactive”.
With `C[C@@H]1ON(C)[C@H]2C[C@H]3c4cc(N5CCN(C)CC5)ccc4CCN3C(=O)[C@@H]12`, the Potency entry is “inactive”.
Take `C[C@H](NC(=O)c1[nH]cnc1C(=O)Nc1nccs1)c1ccccc1`: the Potency entry is “inactive”.
Turning to `NC(=O)COC(=O)/C=C/c1ccc2ccccc2n1`, the Potency entry was “inactive”.
`COc1ccc(C(=O)CSc2nnc(-c3ccco3)o2)cc1`: the Potency entry is “inactive”.
To `Cc1ccc(C(=O)NCC(c2cccs2)N(C)C)cc1S(=O)(=O)N1CCOCC1` (stereo not given) belongs “inactive”.
As for `CCOC(=O)CSc1nc2ccc(C)cc2[nH]1`, the entry is “inactive”; as for `CSc1ncccc1C(=O)Nc1cccc(S(=O)(=O)N2CCOCC2)c1`, “inactive”; as for `CN(C)c1cc[n+](Cc2ccccc2)cc1`, 0.891 µM (active).
In the case of `Cc1csc(SCC(=O)N(c2ccccc2)C(C)C)n1`, the Potency result was “inactive”.
Turning to `C=CCC(NC(=O)Cc1ccccc1)C(=O)NCCC` (stereo not given), the Potency entry is “inactive”.
To `COc1cc2c(cc1OC)CN(C(C)C(=O)Nc1cccc(S(=O)(=O)N3CCOCC3)c1)CC2` (stereo not given) belongs “inactive”; to `CCCc1nc2ccccc2c(C(=O)OCC(=O)c2ccc3c(c2)NC(=O)CO3)c1CC`, “inactive”.
As to `O=C1OC(Cc2ccccc2)C(c2ccccc2)C1=O` (stereo not given), the Potency result is “inactive”.
As for `CCOc1ccc(-n2c(O)c(/C=N/c3ccnn3Cc3ccncc3)c3ccccc3c2=O)cc1`, the Potency result was “inactive”.
As for `COc1ccc(-c2cc(C(=O)N3CCN(c4ccc(F)cc4)CC3)no2)cc1`, the Potency was 22.4 µM (active).
Consider `COc1c(C)cc(C(=O)C2CCCN(S(=O)(=O)c3c(C)noc3C)C2)cc1C` (stereo not given), for which the Potency is 10 µM (active).
In the case of `c1ccc2c(NCC3CCCO3)nc(-c3ccncc3)nc2c1` (stereo not given), the Potency is 10 µM (active).
Turning to `O=C(/C=C/NNC(=O)c1cccc(Br)c1)c1ccccc1`, the Potency is 10 µM (active).
To `CC1(C)Cc2cccc(OCC(=O)NCc3ccccc3)c2O1` belongs “inactive”; to `Cc1ccc(S(=O)(=O)N2CCN(C)CC2)cc1`, “inactive”.
In the case of `COC(=O)[C@]1(Cc2ccccc2)N[C@H](CN(C)S(=O)(=O)c2ccc(F)cc2)[C@@H]2C(=O)N(Cc3ccccc3)C(=O)[C@@H]21`, the Potency result is “inactive”.
As for `Oc1cccc(/C=N/Nc2ccc(Cl)nn2)c1O`, the figure is 2.51 µM (active); as for `COc1ccc(-c2cc(C(F)(F)F)nc(SCCC(=O)NCc3ccco3)n2)cc1`, “inactive”; as for `O=c1oc2ccccc2cc1-c1csc(Nc2ccc(O)cc2)n1`, 31.6 µM (active).
On to `Cc1cc2nnc(SCC(=O)N3CCN(c4ccccc4)CC3)n2c(N)n1`, for which the Potency entry is “inactive”.
On to `COc1ccc(OC)c(-c2csc(NC(=O)C3=NNC(=O)CC3)n2)c1`, for which the Potency is 0.891 µM (active).
